The values below come from PubChem BioAssay (NCI).

SMILES strings stand for the structures. About 83,000 compounds went through this panel and 20% of them were active in at least one assay; those are over-represented in the sample as a whole.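 Percent growth is the endpoint: 0 to 100 indicates growth inhibition (40 means 60% inhibition), 0 means no net growth, and negative values indicate cell death.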 A number with no mark means an inactive call. Activity calls are given as the source filed them. How the source made its calls: active means growth percent below 10; inactive means the rest.

What all share (test): NCI-60 one-dose screen, 48 h (100 = growth as untreated, 0 = no growth, -100 = all killed)
Common to all, as to settings: 10 µM unless noted

For assay [1], the system named is SR leukemia.
Assay [2] relates to RPMI-8226 leukemia.
Assay [3] deals with OVCAR-8 ovarian.
Assay [4] deals with OVCAR-5 ovarian.
Assay [5] deals with OVCAR-4 ovarian.
For assay [6], the system named is SK-OV-3 ovarian.
For assay [7], the system named is IGROV1 ovarian.
The subject of assay [8] is OVCAR-3 ovarian.
Assay [9] has as its system NCI/ADR-RES ovarian.
The test system of assay [10] is T-47D breast.
For assay [11], the system named is BT-549 breast.
Assay [12] concerns MDA-MB-435 melanoma.
Assay [13] deals with MCF7 breast.
Assay [14] relates to HCT-116 colon.
Assay [15] concerns HCC-2998 colon.
The test system of assay [16] is KM12 colon.
For assay [17], the system named is MDA-MB-468 breast.

`COc1cc(CNC(=O)/C=C/c2ccc3c(c2)OCO3)ccc1OCc1cn(-c2cccc(C(F)(F)F)c2)nn1`: the growth in assay [1] is 41.5%; in assay [2], 40.9%; in assay [3] it was -9.92% (active); in assay [4], 36.6%; in [5] it was 34.9%; in [6], 47.4%. Further, the growth in assay [7] is 44.7%; in [8], 42.9%; in assay [9] it was 4.67% (active); in assay [10] it was 17.1%; in assay [11] it was -10.7% (active); in assay [12], 39.9%. Also, the growth in assay [13] is 12.2%; in assay [14] it was -25.3% (active); in assay [15], 8.65% (active); in [16] it was 48.8%; in assay [17] it was -21.4% (active).
On to `Cc1ccc2c(N)c(C(=O)Nc3ccc(-c4ccccc4)cc3)sc2n1`, for which the growth in [1] was 43.1%; in assay [2], 49.2%; in assay [3], 73.4%; in assay [4], 71%; in assay [5], 47.3%; in assay [6] it was 60.3%. For the same molecule, the growth is 72.5% in assay [7]; 79.1% in assay [8]; 50.5% in assay [9]; 29.5% in [10]; 53.2% in assay [11]; 69.1% in [12]. Moreover, the growth in assay [13] is 43.2%; in [14], 29.5%; in assay [15], 101%; in assay [16], 77.3%; in [17] it was 17.8%.
Turning to `CC(C)c1ccc2c(N)c(C(=O)Nc3cccc(C(F)(F)F)c3)sc2n1`, the growth in assay [1] is 40.4%; in assay [2], 32.1%; in [3] it was 90.7%; in [4], 85%; in assay [5], 78.1%; in [6], 87.2%. In addition, the growth in assay [7] is 108%; in [8], 94.1%; in assay [9], 71.7%; in [10], 51.8%; in [11], 112%; in [12], 82.5%. Further, the growth in assay [13] was 70.3%; in assay [14] it was 81.4%; in [15], 73.1%; in assay [16] it was 43.2%; in [17], 13.2%.
For `C[C@H](Nc1nc(NCCc2ccccc2)nc2ccccc12)c1ccccc1`, the growth was -64.3% (active) in assay [1]; -37.5% (active) in assay [2]; -78.6% (active) in assay [3]; -92.2% (active) in [4]; -31.4% (active) in assay [5]; -88.9% (active) in [6]. For the same molecule, the growth in assay [7] was -84.6% (active); in assay [8] it was -70.1% (active); in [9], -73.9% (active); in [10], -55.1% (active); in [11], -86.9% (active); in assay [12] it was -88.5% (active). The growth in assay [13] is -87.4% (active); in assay [14], -83.7% (active); in assay [15], -98.7% (active); in [16], -77.2% (active); in [17], -96.3% (active).
Consider `N#Cc1c(-c2ccc(Cl)cc2)nc2n[nH]c(-c3ccc(Cl)cc3)c2c1-c1ccc(C(F)(F)F)cc1`, for which the growth is -21.8% (active) in [1]; -2.57% (active) in [2]; 16.2% in assay [3]; -41.8% (active) in assay [4]; 2.98% (active) in assay [5]; 3.06% (active) in [6]. For the same molecule, the growth in assay [7] was -15% (active); in assay [8], -13.9% (active); in assay [9], -24.5% (active); in assay [10] it was -2.6% (active); in assay [11], -40% (active); in assay [12] it was -29.7% (active). Further, the growth in assay [13] is -4.6% (active); in [14], -63.3% (active); in [15], -38.9% (active); in assay [16], -11% (active); in [17], -45% (active).
Consider `CC1CCCCN1CCCNC(=O)N/C(N)=N/c1nc2ccccc2s1` (stereo unspecified), for which the growth is -17.1% (active) in assay [1]; 1.48% (active) in assay [2]; 75.2% in [3]; 38.2% in [4]; 74.9% in assay [5]; 58.8% in assay [6]. Further, the growth was 47.9% in assay [7]; 72.4% in assay [8]; 64.1% in assay [9]; 57.2% in assay [10]; 55.6% in [11]; -35.2% (active) in assay [12]. In addition, the growth in [13] was -9.89% (active); in [14] it was 16.8%; in assay [15], 47.1%; in [16] it was 48.2%; in [17], 11.2%.
Turning to `CCOC(=O)C1=C(N)N(c2ccccc2)C2=C(C(=O)CC(C)(C)C2)C1c1cccc(Cl)c1Cl` (stereo unspecified), the growth in assay [1] was 56.3%; in [2], 50.7%; in assay [3] it was 59.4%; in assay [4], 87.6%; in assay [5], 65.8%; in assay [6], 82%. The growth in assay [7] is 83.6%; in [8], 87.4%; in [9], 51%; in assay [10] it was 71.6%; in assay [11], 68.8%; in [12] it was 87.8%. Further, the growth in [13] was 60%; in assay [14], 40.1%; in [15] it was 86.9%; in assay [16] it was 76.6%; in assay [17] it was 47.8%.
In the case of `N#Cc1c(-c2ccc(Br)cc2)nc2n[nH]c(-c3ccc(Br)cc3)c2c1-c1ccc(C(F)(F)F)cc1`, the growth in assay [1] was -11.6% (active); in [2], 0.725% (active); in assay [3], 40.4%; in [4] it was 47.7%; in assay [5] it was 11.8%; in assay [6], 21.8%. In addition, the growth in assay [7] is 6.15% (active); in assay [8], 10.7%; in [9], 23.7%; in assay [10], 3.49% (active); in assay [11] it was 11.3%; in assay [12], 3.09% (active). Moreover, the growth is 5.3% (active) in assay [13]; 6.76% (active) in assay [14]; 21.8% in assay [15]; 10.9% in assay [16]; -4.16% (active) in [17].
